Results published in paper PMC13494018.

B1: design_622_fcc41892-afde-4fb9-b6e8-b664fffd6a75_2329_dldesign_0_cycle1_af2pred (protein)
chain: AALREEAKKRVDAAVAAADAAAAADPLAGAIAYGELAVETARLAAELARADPAAGAEMRAKLVDISQKAIALALAAG
B2: design_623_6e2e8b1f-5d9a-4413-9869-27a184816b12_262_dldesign_0_cycle1_af2pred (protein)
chain: GAAEARAQAEKTFAEAIEVGKEALKEAEKLKEKDKEKAEKYIKKINELLHELFRAMALSMTDPEAGLKAIEEQLKKLKEVLKEIKE
B3: design_623_6e2e8b1f-5d9a-4413-9869-27a184816b12_258_dldesign_0_cycle1_af2pred (protein)
chain: ASEAAAQTITRGVAELRERFADLSPEALAALAAAQQAALLAAIQGDFEAAAAEVVRGAEAVGAISPHTEEIRALGRATAERILALA
B4: design_622_fcc41892-afde-4fb9-b6e8-b664fffd6a75_1878_dldesign_0_cycle1_af2pred (protein)
chain: GRQQELNQALGLTLEAAKKASELNKEVLPLVNEAASLIAKAYLTGDKELLKKAIEKLKKAAELASEEVKVLLKKAAEHAKKAIEL
B5: design_623_6e2e8b1f-5d9a-4413-9869-27a184816b12_254_dldesign_0_cycle1_af2pred (protein)
chain: DDLTQAQIALAAAQALIKNAKAVLEDKSASEETLKSAAEAMEVAIQLAKQAEKLAKKADPELAKKAKEVKKEAEKVKKELEKKI
B6: design_622_fcc41892-afde-4fb9-b6e8-b664fffd6a75_2129_dldesign_0_cycle1_af2pred (protein)
chain: AAAEAAARAALLAEGLALAHQAATFAAMAEYSPGVAPLAERARARLEAVTAAATPEVAAEIRAAYEASLARVRAALA
B7: design_622_fcc41892-afde-4fb9-b6e8-b664fffd6a75_1677_dldesign_0_cycle1_af2pred (protein)
chain: MEELEELKERSEEVKKRAEEAKKKGEELKKKSPKTAVAGNAVIALAKSAKELAEDPEKVEQAEKVLEIAEAIIKAA
B8: design_623_6e2e8b1f-5d9a-4413-9869-27a184816b12_569_dldesign_0_cycle1_af2pred (protein)
chain: NAAAQATVAAIVKQLRKRAEEEAGNPEIAKALKDGAEAVKEAGKKGIGAAVETLKETYAKVAELRAAQAAA
B9: design_622_fcc41892-afde-4fb9-b6e8-b664fffd6a75_2361_dldesign_0_cycle1_af2pred (protein)
chain: EQEKKAKELLKKVKELAKKAEETIKAGIAAGLPKEEIVGKGGELVVEAAKKAAELARVGTPEQAAEARKIVAAAIKYLLKVAAA
B10: design_623_6e2e8b1f-5d9a-4413-9869-27a184816b12_287_dldesign_0_cycle1_af2pred (protein)
chain: AAAAKAALAAAKAKADEVAKYAEEVDPELGKEIKAKQADLTKAAQDGLAISPALAKGAANMLAAYAESAKKKAEKLAKEK
B11: design_623_6e2e8b1f-5d9a-4413-9869-27a184816b12_1170_dldesign_0_cycle1_af2pred (protein)
chain: MSQAVLNTAKIAIETAGRSSPEEAKKLVEQAVDIASSASDENKKELVKYAKELAKKDPSSKEFYEAAAKKIEATL
B12: design_622_fcc41892-afde-4fb9-b6e8-b664fffd6a75_2288_dldesign_0_cycle1_af2pred (protein)
chain: SAEEEVLAKVKELRDKVEAAAADPAKAAEGAALAQEALAFLEENLPVIRAGGQELKDAVHALLRAIARHNAVYN
B13: design_622_fcc41892-afde-4fb9-b6e8-b664fffd6a75_1795_dldesign_0_cycle1_af2pred (protein)
chain: ANAQLAKGYLTAGQVYLQSPDAAYQEQAATAAQAAAAYAEADPAMADLAKQAKALEAEAKAKAAAAKAAA
B14: design_622_fcc41892-afde-4fb9-b6e8-b664fffd6a75_1477_dldesign_0_cycle1_af2pred (protein)
chain: GEAVQTAVDALKLLSEERRRAAALVAADPENAEARAILERLEESFRAVARAAANPATAQEVGEAGIAEAERARERLAALA
B15: design_622_fcc41892-afde-4fb9-b6e8-b664fffd6a75_1610_dldesign_0_cycle1_af2pred (protein)
chain: DDAAKLASLREFLAQLVEIAKAGNAEQARVMARNARAAARSVAAAVASAAEALALGAEAEAEILAIAQEKAAAA
B16: design_623_6e2e8b1f-5d9a-4413-9869-27a184816b12_873_dldesign_0_cycle1_af2pred (protein)
chain: SENVKKAKALAAKSKELLEKAKKGDAETAQKALKEISKLANELAKLATSSPAADQAATNAALAVAVEAAEEASKIAREKKA
B17: design_623_6e2e8b1f-5d9a-4413-9869-27a184816b12_890_dldesign_0_cycle1_af2pred (protein)
chain: SPAARLMEATYRRLEEALEKLERAEELSPEEVLEAARLAEANARFARLAGRQAAAEEGTAEAAEAAAKAEALAEEAEEKAREARERLE
B18: design_623_6e2e8b1f-5d9a-4413-9869-27a184816b12_1233_dldesign_0_cycle1_af2pred (protein)
chain: DAATQAKVKELAEKALNGTPEEAYKATAEAFKISEQAGMEVLAAAAKGKPENAHAALSAYAAGLVAAKKAA
B19: design_623_6e2e8b1f-5d9a-4413-9869-27a184816b12_1249_dldesign_0_cycle1_af2pred (protein)
chain: AEAAKAAALEVLALAQEYYDQAKKNAAKIAPEKLKKADEAYAKALAALAAGDYGLAAHYAMLAYSYSSTGLQEA
B20: design_622_fcc41892-afde-4fb9-b6e8-b664fffd6a75_2349_dldesign_0_cycle1_af2pred (protein)
chain: LTEELARETARGQRYAAELIALDPAAQELLEQVRRLSAAALQALLAGDEELAKKLAEEVKRLAEEIKARAEALK
B21: design_622_fcc41892-afde-4fb9-b6e8-b664fffd6a75_1828_dldesign_0_cycle1_af2pred (protein)
chain: EAAAREAAARRLAAALEAAEAAAAGPLGPRVAVAAAEVALEVLAAHPRLSPEAVRAAHRLLVLGGRAAGILAA
B22: design_623_6e2e8b1f-5d9a-4413-9869-27a184816b12_1242_dldesign_0_cycle1_af2pred (protein)
chain: AAARRTALGLQRGASVIAYAKEVGVPEAGRRAGLLVVLALAGGAALGAAAAAAAEALAEELAAAGYPGFGTFVRGILRAARAEAA
B23: design_623_6e2e8b1f-5d9a-4413-9869-27a184816b12_1349_dldesign_0_cycle1_af2pred (protein)
chain: DRLREIAAALAKEVAEATGADPATTEKLAELLAAVLEANQQGPEAFAAAYSKLVDFTVSTGSDALLAKAGAAVSRGLRALG
B24: design_623_6e2e8b1f-5d9a-4413-9869-27a184816b12_997_dldesign_0_cycle1_af2pred (protein)
chain: EGEKLWKEAKALTDQAKALAAQAQATTDAAQAKQYAIEAAAATTEAMRLASEAARLLGPEKQEEANRLVQEATQALVAATQAAQALA
B25: design_623_6e2e8b1f-5d9a-4413-9869-27a184816b12_532_dldesign_0_cycle1_af2pred (protein)
chain: AAVAAAIAAGEAAIKTVEALTKQAKTATPEERKAIAEQLRAAAVTLMNAAVASSPAYSPKFGAAAVEALQAAAEAG
B26: design_623_6e2e8b1f-5d9a-4413-9869-27a184816b12_1303_dldesign_0_cycle1_af2pred (protein)
chain: AAAQADALTARGKELYAEGKKKYKEGKKEEAAKLFFEAANDYMRAASLYSKVDPAQAVAALEQMEKAIEEYKKAKE
B27: design_622_fcc41892-afde-4fb9-b6e8-b664fffd6a75_1873_dldesign_0_cycle1_af2pred (protein)
chain: NALVQAGKIAAQAAVSLAKNAIAHADEMSPEGLQGAIDVATALIEYAEKAAKEDPEVAKLVEEAKKLVAEAKAVLAAR
B28: design_623_6e2e8b1f-5d9a-4413-9869-27a184816b12_221_dldesign_0_cycle1_af2pred (protein)
chain: EEEEKRAAAKEAAALLEAAADDPATRGELVLQAIALLTRYPELAPYASAATRALALAAQEGVAAGAAALREVAAGVKALAE
B29: design_622_fcc41892-afde-4fb9-b6e8-b664fffd6a75_2191_dldesign_0_cycle1_af2pred (protein)
chain: MKEEVEKLKKEAEKLVKEAKAAAEAGDSGKAVSLASEAFKVARELEKLPESKELGKELKAKAHEVLTLAAK
B30: design_622_fcc41892-afde-4fb9-b6e8-b664fffd6a75_1801_dldesign_0_cycle1_af2pred (protein)
chain: QALLEAASAIVEAAELAAKEVGPAAANALLTEAGKLLATGEAGLKAAVAEIDKVAKQASPEVAKKLLELRDKAAA
B31: design_623_6e2e8b1f-5d9a-4413-9869-27a184816b12_824_dldesign_0_cycle1_af2pred (protein)
chain: MEEKIKEAEKLYLEGLKAAGAAHAAIVKGDVAAAKKALEKLKEIAEKLKELGKESEEAKKIAENAEKLYEVTKAAVDAAAAA
B32: design_623_6e2e8b1f-5d9a-4413-9869-27a184816b12_681_dldesign_0_cycle1_af2pred (protein)
chain: MEEIKEKAKELAETVEAIGEELAKFGLETGNENAITAGVNTAKHVAKYAERLSPEAGKIAEKTKEKVEKLGKKAKAEIAA
B33: design_623_6e2e8b1f-5d9a-4413-9869-27a184816b12_1352_dldesign_0_cycle1_af2pred (protein)
chain: AAEARKAEAVARAKAAAQNAKLVAEGAGEAFAAEAAEVAALAKQAATSTAEEAEKLAEQAAAKTVAMTRAAIALHAAA
B34: design_622_fcc41892-afde-4fb9-b6e8-b664fffd6a75_2272_dldesign_0_cycle1_af2pred (protein)
chain: DEAKKQLEIATKMAEYALKQAEAALKDGRTAGTVVPAQVKTLKLLAESAEATGLEEAKKKAEEFKKKAKELEKAAEKAK
B35: design_622_fcc41892-afde-4fb9-b6e8-b664fffd6a75_1948_dldesign_0_cycle1_af2pred (protein)
chain: SEEALLLANQGVALASQGLIAGDDAKVKEGIKKIEEAKKLASPELAKTFDKLKATVEAMAAGTAAARAAAAAAA
B36: design_622_fcc41892-afde-4fb9-b6e8-b664fffd6a75_2371_dldesign_0_cycle1_af2pred (protein)
chain: SAAAAESNQELAKQLKAIAQANAKAGDAEAVERVARSAAAAAKAVSEHPEAQKALTEAAKEAQKLAQQVKAA
B37: design_623_6e2e8b1f-5d9a-4413-9869-27a184816b12_67_dldesign_0_cycle1_af2pred (protein)
chain: SREEELERVEEAIATARDVLAGAELTAAQVSPELAAAALRSAARTAVVLFEGEARRAEDEEARERLRKAAEEARKVAA
B38: design_623_6e2e8b1f-5d9a-4413-9869-27a184816b12_1293_dldesign_0_cycle1_af2pred (protein)
chain: DAIRARAAEVKERAERLLEEGKRLPEIEEQVREMAESAKALADDALAAAATDPAQARLALAAAEALVRSLELLVERAKEEA

Target: CD276, Q5ZPR3
Sequence (Q5ZPR3 whole entry): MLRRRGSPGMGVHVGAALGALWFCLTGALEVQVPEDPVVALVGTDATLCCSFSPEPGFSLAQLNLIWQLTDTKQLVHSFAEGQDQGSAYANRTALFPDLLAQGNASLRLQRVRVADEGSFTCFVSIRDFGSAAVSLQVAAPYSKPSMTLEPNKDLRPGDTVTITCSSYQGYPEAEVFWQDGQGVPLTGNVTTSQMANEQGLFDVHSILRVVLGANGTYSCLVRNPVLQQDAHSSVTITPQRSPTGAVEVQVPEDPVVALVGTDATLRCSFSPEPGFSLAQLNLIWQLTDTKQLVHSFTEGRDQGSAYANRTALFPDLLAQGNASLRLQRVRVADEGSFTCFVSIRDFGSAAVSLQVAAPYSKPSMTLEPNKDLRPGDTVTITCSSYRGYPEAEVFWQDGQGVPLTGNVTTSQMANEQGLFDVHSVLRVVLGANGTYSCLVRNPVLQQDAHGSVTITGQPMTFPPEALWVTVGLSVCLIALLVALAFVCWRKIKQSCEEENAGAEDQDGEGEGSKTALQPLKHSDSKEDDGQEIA

Binding in a display sort, inactive:
B1 not found
B2 not found
B3 not found
B4 not found
B5 not found
B6 not found
B7 not found
B8 not found
B9 not found
B10 not found
B11 not found
B12 not found
B13 not found
B14 not found
B15 not found
B16 not found
B17 not found
B18 not found
B19 not found
B20 not found
B21 not found
B22 not found
B23 not found
B24 not found
B25 not found
B26 not found
B27 not found
B28 not found
B29 not found
B30 not found
B31 not found
B32 not found
B33 not found
B34 not found
B35 not found
B36 not found
B37 not found
B38 not found
